# Values without a mark were called inactive. For part of these data: Potency and affinity values are given separately. The source made the active and inactive calls. Unless noted, the rule behind the calls is not given here.
# Tests used:
# [1] = antimalarial activity against Dd2 strain (AID 2302;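 active = growth inhibition above 50% at the single 2 µM test dose, taken to imply half-maximal potency below 2 µM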;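 note: 0% = DMSO untreated growth and 100% = chloroquine plus artemisinin killed control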); conditions: P. falciparum Dd2 in RBCs, LDH growth readout, 72 h; at 2 µM; stronger effect = higher value
# [2] = human hepatoma cell viability loss – ATP luminescence, cytotoxicity control for P. falciparum antimalarial project, primary screen (AID 2303;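 active = inhibition above 50%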;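 note: 0% = DMSO wells and 100% = digitonin-killed cells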); conditions: HepG2 viability, 24-48 h, at 10 µM, stronger effect = higher value
# [3] = target: L-lactate dehydrogenase (Plasmodium falciparum (isolate CDC / Honduras)) (UniProt Q27743); assay: PfLDH activity inhibition – cell lysate, 3D7 strain, counter-screen for P. falciparum growth inhibition project (AID 2304);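 note: 0% = vehicle and 100% = reference inhibitor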; conditions: P. falciparum 3D7 crude extract, LDH APAD/NBT absorbance; at 2 µM; stronger effect = higher value
# Sequence of L-lactate dehydrogenase (Plasmodium falciparum (isolate CDC / Honduras)) (Q27743 whole entry, looked up): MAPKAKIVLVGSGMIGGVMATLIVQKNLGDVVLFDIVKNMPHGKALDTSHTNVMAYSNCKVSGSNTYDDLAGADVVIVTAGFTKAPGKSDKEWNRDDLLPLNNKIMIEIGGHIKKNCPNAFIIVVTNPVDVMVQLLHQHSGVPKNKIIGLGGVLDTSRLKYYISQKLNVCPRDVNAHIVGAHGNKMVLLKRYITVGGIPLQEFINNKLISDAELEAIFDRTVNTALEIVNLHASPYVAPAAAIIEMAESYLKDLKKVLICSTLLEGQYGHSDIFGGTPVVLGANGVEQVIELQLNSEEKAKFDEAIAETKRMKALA
# [4] = inhibition of 3D7 malaria parasite growth – strain 3D7 (AID 2306);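 note: 0% = DMSO wells and 100% = chloroquine plus artemisinin control wells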; conditions: P. falciparum 3D7 erythrocytic growth, LDH absorbance, 72 h; at 2 µM; stronger effect = higher value
# [5] = target: Plasmodium falciparum protein kinase 6 (PK6, PF3D7_1337100) (UniProt Q8IDW1); assay: PfPK6 kinase inhibitors, biochemical, TCAMS library (AID 1159586); conditions: recombinant PfPK6, Kinase-Glo ATP depletion luminescence
# Sequence of Plasmodium falciparum protein kinase 6 (PK6, PF3D7_1337100) (Q8IDW1 1-305): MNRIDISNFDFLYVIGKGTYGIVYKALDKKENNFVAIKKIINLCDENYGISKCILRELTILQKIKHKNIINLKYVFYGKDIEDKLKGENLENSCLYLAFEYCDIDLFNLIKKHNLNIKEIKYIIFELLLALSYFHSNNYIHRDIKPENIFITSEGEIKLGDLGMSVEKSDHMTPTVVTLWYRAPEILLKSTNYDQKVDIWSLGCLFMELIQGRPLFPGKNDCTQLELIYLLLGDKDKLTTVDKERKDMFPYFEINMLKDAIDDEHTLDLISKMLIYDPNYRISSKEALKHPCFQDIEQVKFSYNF
# [6] = target: Protein kinase 7 (PK7), Plasmodium falciparum 3D7 (PF3D7_0213400) (UniProt Q7YTF7); assay: inhibition of Plasmodium PK7 catalytic activity – biochemical, TCAMS antimalarial set, Kinase-Glo luminescence (AID 1159587); conditions: recombinant PfPK7, Kinase-Glo ATP depletion luminescence
# Sequence of Protein kinase 7 (PK7), Plasmodium falciparum 3D7 (PF3D7_0213400) (Q7YTF7 1-343): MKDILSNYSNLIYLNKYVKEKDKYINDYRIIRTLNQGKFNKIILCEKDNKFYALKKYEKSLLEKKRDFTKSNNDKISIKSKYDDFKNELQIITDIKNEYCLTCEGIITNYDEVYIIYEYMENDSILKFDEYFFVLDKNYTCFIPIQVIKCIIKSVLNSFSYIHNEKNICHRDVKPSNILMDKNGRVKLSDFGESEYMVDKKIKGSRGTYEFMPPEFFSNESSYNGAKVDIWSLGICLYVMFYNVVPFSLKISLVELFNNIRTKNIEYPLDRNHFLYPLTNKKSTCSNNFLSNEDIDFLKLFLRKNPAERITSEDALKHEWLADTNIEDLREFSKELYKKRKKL
# [7] = target: Calcium-dependent protein kinase 4 (Plasmodium falciparum (isolate 3D7)) (UniProt Q8IBS5); assay: PfCDPK4 kinase inhibitors, biochemical, TCAMS library (AID 1159588; cut-off not given, nearly all actives have IC50 up to about 0.91 µM); conditions: recombinant PfCDPK4, Kinase-Glo ATP depletion luminescence
# Sequence of Calcium-dependent protein kinase 4 (Plasmodium falciparum (isolate 3D7)) (Q8IBS5 whole entry, looked up): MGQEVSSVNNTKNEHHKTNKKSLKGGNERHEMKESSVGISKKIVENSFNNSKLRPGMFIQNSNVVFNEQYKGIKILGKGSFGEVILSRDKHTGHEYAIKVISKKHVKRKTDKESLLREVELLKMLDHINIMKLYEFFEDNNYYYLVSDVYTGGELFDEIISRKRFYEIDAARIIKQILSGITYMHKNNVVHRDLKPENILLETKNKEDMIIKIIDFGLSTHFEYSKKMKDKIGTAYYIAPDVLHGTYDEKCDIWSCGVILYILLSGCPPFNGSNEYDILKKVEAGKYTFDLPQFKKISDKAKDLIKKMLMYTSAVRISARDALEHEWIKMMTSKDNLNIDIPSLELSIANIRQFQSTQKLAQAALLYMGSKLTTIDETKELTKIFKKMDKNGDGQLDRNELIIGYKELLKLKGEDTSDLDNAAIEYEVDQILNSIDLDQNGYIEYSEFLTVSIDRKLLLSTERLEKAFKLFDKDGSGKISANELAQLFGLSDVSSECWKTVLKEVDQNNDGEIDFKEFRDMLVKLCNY
Structure (SMILES),growth inhibition [1],inhibition [2],inhibition [3],growth inhibition [4],outcome [5],outcome [6],outcome [7]
COCCNCc1cccc(-c2ccc3c(Nc4cc(O)c(Cl)cc4F)ccnc3c2)c1,79% (active),-3%,7%,101% (active),inactive,inactive,inactive
O=C(NCCN1CCC(c2ccncc2)CC1)c1ccc(Nc2nccc(Nc3ccc(Oc4ccccc4)cc3)n2)cc1,90% (active),17%,1%,102% (active),inactive,inactive,inactive
NC(=O)c1ccccc1Nc1nc(Nc2ccn[nH]2)ncc1Cl,93% (active),67% (active),-4%,96% (active),inactive,inactive,inactive
CC(C)(CNC(=O)[C@H]1CCCN1)c1nc(-c2ccc(Cl)c(O)c2)c(-c2ccncc2)[nH]1,95% (active),-11%,-1%,86% (active),inactive,inactive,inactive
Nc1ncc(-c2cn[nH]c2)cc1-c1nc2ccc(F)cc2[nH]1,53% (active),38%,-3%,101% (active),inactive,inactive,inactive
CC(C)(CNC(=O)[C@H]1CCCCN1)c1nc(-c2ccc(Cl)c(O)c2)c(-c2ccncc2)[nH]1,98% (active),6%,-3%,98% (active),inactive,inactive,inactive
Cc1ccc(Nc2nccc(Nc3ccc4c(c3)nc(Nc3cc(C(C)(C)C)on3)n4C)n2)cc1S(C)(=O)=O,99% (active),30%,-5%,100% (active),inactive,inactive,inactive
CCOC(=O)c1cccc(NC(=O)Nc2cccc(-c3ncc(OCCCN)c4c3nc(-c3nonc3N)n4CC)c2)c1,98% (active),16%,2%,100% (active),inactive,inactive,inactive
Cn1c(Nc2cc(C(C)(C)C)on2)nc2cc(Nc3ccnc(Nc4cccc(CS(C)(=O)=O)c4)n3)ccc21,94% (active),63% (active),-4%,99% (active),inactive,inactive,inactive
c1ccc(Oc2ccc(Nc3ccnc(Nc4ccc(OCCN5CCCCC5)cc4)n3)cc2)cc1,66% (active),23%,-2%,97% (active),inactive,inactive,inactive
CN1CCN(CCCNCc2cccc(Nc3nccc(Nc4ccc(Oc5ccccc5)cc4)n3)c2)CC1,80% (active),97% (active),-2%,100% (active),inactive,inactive,inactive
COc1ccc(CNCC(C)(C)c2nc(-c3ccc(Cl)c(O)c3)c(-c3ccncc3)[nH]2)cc1,99% (active),76% (active),1%,101% (active),inactive,inactive,inactive
O=C(NCCCN1CCCCC1)c1cccc(Nc2nccc(Nc3ccc(Oc4ccccc4)cc3)n2)c1,12%,47%,2%,96% (active),inactive,inactive,inactive
c1cncc(Oc2ccc(Nc3ccnc4cc(-c5cccc(CNCCN6CCOCC6)c5)ccc34)cc2)c1,99% (active),14%,4%,101% (active),inactive,inactive,inactive
CC(C)(CNC(=O)C1CCN(Cc2ccoc2)CC1)c1nc(-c2ccc(Cl)c(O)c2)c(-c2ccncc2)[nH]1,66% (active),-12%,-2%,93% (active),inactive,inactive,inactive

# From PubChem BioAssay
